Our source for the binding signal values is publication PMC11006913.

Holding throughout (test): PBM; 200 nM protein, PBS
Common to all, as to details: dsDNA, one strand shown

One experiment has as its target T1, VENTX (Homo sapiens, UniProt O95231 78-163, R121Q).
T1 sequence: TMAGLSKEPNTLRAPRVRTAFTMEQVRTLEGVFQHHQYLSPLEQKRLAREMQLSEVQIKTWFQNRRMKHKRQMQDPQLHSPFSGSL

For experiment [1], the target named is HOXA4 (Homo sapiens, UniProt Q00056 201-287, W262R).
The target in experiment [2] is HOXA7 (Homo sapiens, UniProt P31268 116-202).
In experiment [3] the target is ALX4 (Homo sapiens, UniProt Q9H161 200-286).
Experiment [4] has as its target PRRX1 (Homo sapiens, UniProt P54821 80-166, F113S).
Experiment [5] deals with HOXB6 (Homo sapiens, UniProt P17509 132-218, K202E).
In experiment [6] the target is ALX4 (Homo sapiens, UniProt Q9H161 200-286, Q225E).
For experiment [7], the target named is HOXA2 (Homo sapiens, UniProt O43364 129-215, R185T).
In experiment [8] the target is MSX2 (Homo sapiens, UniProt P35548 130-214, R199I).
Experiment [9] deals with HOXA2 (Homo sapiens, UniProt O43364 129-215, R185K).
In experiment [10] the target is HOXA4 (Homo sapiens, UniProt Q00056 201-287).
Experiment [11] has as its target MSX2 (Homo sapiens, UniProt P35548 130-214).
The target in experiment [12] is MSX2 (Homo sapiens, UniProt P35548 130-214, F161Y).
In experiment [13] the target is VAX1 (Homo sapiens, UniProt Q5SQQ9 86-172, T142I).
Experiment [14] addresses HOXA7 (Homo sapiens, UniProt P31268 116-202, W177C).
The next experiment addresses ALX1 (Homo sapiens, UniProt Q15699 118-204).
For experiment [15], the target named is HOXA4 (Homo sapiens, UniProt Q00056 201-287, W262F).
Experiment [16] has as its target PRRX1 (Homo sapiens, UniProt P54821 80-166).
For experiment [17], the target named is VAX1 (Homo sapiens, UniProt Q5SQQ9 86-172, K157R).
For experiment [18], the target named is HOXB6 (Homo sapiens, UniProt P17509 132-218).
Chain of HOXB6 (Homo sapiens, UniProt P17509 132-218) (P17509 132-218): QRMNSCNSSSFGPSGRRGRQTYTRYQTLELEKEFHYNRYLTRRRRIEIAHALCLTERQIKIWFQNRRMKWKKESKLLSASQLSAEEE

Chain of HOXA7 (Homo sapiens, UniProt P31268 116-202) (P31268 116-202): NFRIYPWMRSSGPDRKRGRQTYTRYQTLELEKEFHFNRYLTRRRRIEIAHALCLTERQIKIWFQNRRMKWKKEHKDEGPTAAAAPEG
Chain of HOXA7 (Homo sapiens, UniProt P31268 116-202, W177C) (P31268 116-202 W177C): as the sequence (P31268 116-202) above, with W62C counted along it
Chain of HOXA4 (Homo sapiens, UniProt Q00056 201-287, W262R) (Q00056 201-287 W262R): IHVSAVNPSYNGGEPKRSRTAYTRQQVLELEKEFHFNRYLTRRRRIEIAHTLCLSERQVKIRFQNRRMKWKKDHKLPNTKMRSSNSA
Chain of HOXA4 (Homo sapiens, UniProt Q00056 201-287, W262F) (Q00056 201-287 W262F): as the sequence (Q00056 201-287 W262R) above, with R62F counted along it
Chain of PRRX1 (Homo sapiens, UniProt P54821 80-166, F113S) (P54821 80-166 F113S): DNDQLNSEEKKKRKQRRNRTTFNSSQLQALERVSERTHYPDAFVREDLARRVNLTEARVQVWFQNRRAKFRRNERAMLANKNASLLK
Chain of VAX1 (Homo sapiens, UniProt Q5SQQ9 86-172, T142I) (Q5SQQ9 86-172 T142I): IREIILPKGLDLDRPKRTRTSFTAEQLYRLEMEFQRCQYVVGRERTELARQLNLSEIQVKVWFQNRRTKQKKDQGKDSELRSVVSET
Chain of VAX1 (Homo sapiens, UniProt Q5SQQ9 86-172, K157R) (Q5SQQ9 86-172 K157R): as the sequence (Q5SQQ9 86-172 T142I) above, with I57T, K72R counted along it
Chain of PRRX1 (Homo sapiens, UniProt P54821 80-166) (P54821 80-166): as the sequence (P54821 80-166 F113S) above, with S34F counted along it
Chain of ALX4 (Homo sapiens, UniProt Q9H161 200-286) (Q9H161 200-286): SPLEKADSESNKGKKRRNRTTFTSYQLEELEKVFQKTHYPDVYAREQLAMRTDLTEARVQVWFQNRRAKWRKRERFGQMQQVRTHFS
Chain of ALX1 (Q15699 118-204): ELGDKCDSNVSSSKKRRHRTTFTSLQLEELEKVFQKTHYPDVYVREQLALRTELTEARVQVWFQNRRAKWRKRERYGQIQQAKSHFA
Chain of ALX4 (Homo sapiens, UniProt Q9H161 200-286, Q225E) (Q9H161 200-286 Q225E): as the sequence (Q9H161 200-286) above, with Q26E counted along it
Chain of MSX2 (Homo sapiens, UniProt P35548 130-214) (P35548 130-214): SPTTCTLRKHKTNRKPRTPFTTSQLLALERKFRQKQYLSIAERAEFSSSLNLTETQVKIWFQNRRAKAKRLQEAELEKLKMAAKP
Chain of MSX2 (Homo sapiens, UniProt P35548 130-214, F161Y) (P35548 130-214 F161Y): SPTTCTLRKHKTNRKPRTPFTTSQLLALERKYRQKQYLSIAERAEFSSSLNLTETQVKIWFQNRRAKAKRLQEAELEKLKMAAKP
Chain of HOXA2 (Homo sapiens, UniProt O43364 129-215, R185K) (O43364 129-215 R185K): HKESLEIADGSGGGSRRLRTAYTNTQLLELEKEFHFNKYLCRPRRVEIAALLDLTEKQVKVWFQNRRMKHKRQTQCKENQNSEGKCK
Chain of HOXB6 (Homo sapiens, UniProt P17509 132-218, K202E) (P17509 132-218 K202E): as the sequence (P17509 132-218) above, with K71E counted along it
Chain of MSX2 (Homo sapiens, UniProt P35548 130-214, R199I) (P35548 130-214 R199I): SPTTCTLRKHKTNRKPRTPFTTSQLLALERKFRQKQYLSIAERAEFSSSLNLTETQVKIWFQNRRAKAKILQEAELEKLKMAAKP
Chain of HOXA2 (Homo sapiens, UniProt O43364 129-215, R185T) (O43364 129-215 R185T): as the sequence (O43364 129-215 R185K) above, with K57T counted along it
Chain of HOXA4 (Homo sapiens, UniProt Q00056 201-287) (Q00056 201-287): as the sequence (Q00056 201-287 W262R) above, with R62W counted along it

Consider ACTAATTA, for which the binding signal was 12.8 upbm affinity estimate (log intensity, higher = more binding, comparable within an allelic series) with VENTX; 10.9 upbm affinity estimate (log intensity, higher = more binding, comparable within an allelic series) with HOXA4 [1]; 12.1 upbm affinity estimate (log intensity, higher = more binding, comparable within an allelic series) in the experiment with HOXA7 [2]; 14.4 upbm affinity estimate (log intensity, higher = more binding, comparable within an allelic series) with ALX4 [3]; 12 upbm affinity estimate (log intensity, higher = more binding, comparable within an allelic series) with PRRX1 [4]; 10.2 upbm affinity estimate (log intensity, higher = more binding, comparable within an allelic series) with HOXB6 [5]. Also, the binding signal in the experiment with ALX4 [6] was 14.3 upbm affinity estimate (log intensity, higher = more binding, comparable within an allelic series); with HOXA2 [7], 14 upbm affinity estimate (log intensity, higher = more binding, comparable within an allelic series); in the experiment with MSX2 [8], 13.5 upbm affinity estimate (log intensity, higher = more binding, comparable within an allelic series); with HOXA2 [9] it was 13.8 upbm affinity estimate (log intensity, higher = more binding, comparable within an allelic series); in the experiment with HOXA4 [10], 14.2 upbm affinity estimate (log intensity, higher = more binding, comparable within an allelic series); with MSX2 [11], 14.1 upbm affinity estimate (log intensity, higher = more binding, comparable within an allelic series). Further, the binding signal with MSX2 [12] was 13.8 upbm affinity estimate (log intensity, higher = more binding, comparable within an allelic series); with VAX1 [13], 14.1 upbm affinity estimate (log intensity, higher = more binding, comparable within an allelic series); with HOXA7 [14], 8.93 upbm affinity estimate (log intensity, higher = more binding, comparable within an allelic series); with ALX1, 13 upbm affinity estimate (log intensity, higher = more binding, comparable within an allelic series); with HOXA4 [15] it was 12.8 upbm affinity estimate (log intensity, higher = more binding, comparable within an allelic series); with PRRX1 [16] it was 13.7 upbm affinity estimate (log intensity, higher = more binding, comparable within an allelic series). The binding signal was 14.2 upbm affinity estimate (log intensity, higher = more binding, comparable within an allelic series) with VAX1 [17] and 12.4 upbm affinity estimate (log intensity, higher = more binding, comparable within an allelic series) with HOXB6 [18].
Turning to TCAATTAA, the binding signal with VENTX is 12 upbm affinity estimate (log intensity, higher = more binding, comparable within an allelic series); with HOXA4 [1], 10.7 upbm affinity estimate (log intensity, higher = more binding, comparable within an allelic series); with HOXA7 [2] it was 11.5 upbm affinity estimate (log intensity, higher = more binding, comparable within an allelic series); with ALX4 [3] it was 14.1 upbm affinity estimate (log intensity, higher = more binding, comparable within an allelic series); with PRRX1 [4] it was 11.3 upbm affinity estimate (log intensity, higher = more binding, comparable within an allelic series); with HOXB6 [5], 9.94 upbm affinity estimate (log intensity, higher = more binding, comparable within an allelic series). The binding signal was 13.8 upbm affinity estimate (log intensity, higher = more binding, comparable within an allelic series) in the experiment with ALX4 [6]; 13.1 upbm affinity estimate (log intensity, higher = more binding, comparable within an allelic series) in the experiment with HOXA2 [7]; 12.8 upbm affinity estimate (log intensity, higher = more binding, comparable within an allelic series) with MSX2 [8]; 13.2 upbm affinity estimate (log intensity, higher = more binding, comparable within an allelic series) with HOXA2 [9]; 13.9 upbm affinity estimate (log intensity, higher = more binding, comparable within an allelic series) with HOXA4 [10]; 13.9 upbm affinity estimate (log intensity, higher = more binding, comparable within an allelic series) in the experiment with MSX2 [11]. The binding signal with MSX2 [12] is 13.5 upbm affinity estimate (log intensity, higher = more binding, comparable within an allelic series); with VAX1 [13] it was 13.1 upbm affinity estimate (log intensity, higher = more binding, comparable within an allelic series); with HOXA7 [14], 8.86 upbm affinity estimate (log intensity, higher = more binding, comparable within an allelic series); with ALX1, 12.6 upbm affinity estimate (log intensity, higher = more binding, comparable within an allelic series); with HOXA4 [15] it was 11.8 upbm affinity estimate (log intensity, higher = more binding, comparable within an allelic series); in the experiment with PRRX1 [16], 13.5 upbm affinity estimate (log intensity, higher = more binding, comparable within an allelic series). Moreover, the binding signal with VAX1 [17] was 13 upbm affinity estimate (log intensity, higher = more binding, comparable within an allelic series); with HOXB6 [18] it was 11.9 upbm affinity estimate (log intensity, higher = more binding, comparable within an allelic series).
With CAATTAGC, the binding signal is 12.6 upbm affinity estimate (log intensity, higher = more binding, comparable within an allelic series) with VENTX; 10.5 upbm affinity estimate (log intensity, higher = more binding, comparable within an allelic series) with HOXA4 [1]; 11.3 upbm affinity estimate (log intensity, higher = more binding, comparable within an allelic series) with HOXA7 [2]; 14.1 upbm affinity estimate (log intensity, higher = more binding, comparable within an allelic series) in the experiment with ALX4 [3]; 11.1 upbm affinity estimate (log intensity, higher = more binding, comparable within an allelic series) in the experiment with PRRX1 [4]; 13.5 upbm affinity estimate (log intensity, higher = more binding, comparable within an allelic series) with ALX4 [6]. In addition, the binding signal with HOXA2 [7] is 13.4 upbm affinity estimate (log intensity, higher = more binding, comparable within an allelic series); with MSX2 [8] it was 13.1 upbm affinity estimate (log intensity, higher = more binding, comparable within an allelic series); with HOXA2 [9], 13.6 upbm affinity estimate (log intensity, higher = more binding, comparable within an allelic series); in the experiment with HOXA4 [10], 13.9 upbm affinity estimate (log intensity, higher = more binding, comparable within an allelic series); in the experiment with MSX2 [11], 14.1 upbm affinity estimate (log intensity, higher = more binding, comparable within an allelic series); with MSX2 [12], 13.8 upbm affinity estimate (log intensity, higher = more binding, comparable within an allelic series). The binding signal in the experiment with VAX1 [13] was 13.3 upbm affinity estimate (log intensity, higher = more binding, comparable within an allelic series); with HOXA7 [14] it was 8.77 upbm affinity estimate (log intensity, higher = more binding, comparable within an allelic series); with ALX1 it was 12.8 upbm affinity estimate (log intensity, higher = more binding, comparable within an allelic series); with HOXA4 [15], 11.5 upbm affinity estimate (log intensity, higher = more binding, comparable within an allelic series); with PRRX1 [16], 13.4 upbm affinity estimate (log intensity, higher = more binding, comparable within an allelic series); in the experiment with VAX1 [17], 13.3 upbm affinity estimate (log intensity, higher = more binding, comparable within an allelic series).
With AATTAACA, the binding signal is 11.9 upbm affinity estimate (log intensity, higher = more binding, comparable within an allelic series) in the experiment with VENTX; 10.8 upbm affinity estimate (log intensity, higher = more binding, comparable within an allelic series) with HOXA4 [1]; 11.3 upbm affinity estimate (log intensity, higher = more binding, comparable within an allelic series) in the experiment with HOXA7 [2]; 13.9 upbm affinity estimate (log intensity, higher = more binding, comparable within an allelic series) with ALX4 [3]; 11.2 upbm affinity estimate (log intensity, higher = more binding, comparable within an allelic series) with PRRX1 [4]; 10 upbm affinity estimate (log intensity, higher = more binding, comparable within an allelic series) with HOXB6 [5]. For the same sequence, the binding signal is 13.2 upbm affinity estimate (log intensity, higher = more binding, comparable within an allelic series) in the experiment with ALX4 [6]; 12.6 upbm affinity estimate (log intensity, higher = more binding, comparable within an allelic series) with HOXA2 [7]; 12.4 upbm affinity estimate (log intensity, higher = more binding, comparable within an allelic series) with MSX2 [8]; 13.1 upbm affinity estimate (log intensity, higher = more binding, comparable within an allelic series) with HOXA2 [9]; 13.7 upbm affinity estimate (log intensity, higher = more binding, comparable within an allelic series) with HOXA4 [10]; 13.6 upbm affinity estimate (log intensity, higher = more binding, comparable within an allelic series) with MSX2 [11]. Besides, the binding signal was 13.2 upbm affinity estimate (log intensity, higher = more binding, comparable within an allelic series) in the experiment with MSX2 [12]; 12.6 upbm affinity estimate (log intensity, higher = more binding, comparable within an allelic series) in the experiment with VAX1 [13]; 8.91 upbm affinity estimate (log intensity, higher = more binding, comparable within an allelic series) with HOXA7 [14]; 12.4 upbm affinity estimate (log intensity, higher = more binding, comparable within an allelic series) in the experiment with ALX1; 11.7 upbm affinity estimate (log intensity, higher = more binding, comparable within an allelic series) with HOXA4 [15]; 13.3 upbm affinity estimate (log intensity, higher = more binding, comparable within an allelic series) with PRRX1 [16]. The binding signal with VAX1 [17] is 12.8 upbm affinity estimate (log intensity, higher = more binding, comparable within an allelic series); in the experiment with HOXB6 [18] it was 11.7 upbm affinity estimate (log intensity, higher = more binding, comparable within an allelic series).
